Assay results: the antibiotic and cytotoxicity screens of Wong et al. (2023)
The whole screen tested about 39,000 compounds, of which about 3,300 (8.5%) were called active. This is one part of a sample in which actives are shown more often than they occur.

What follows are compounds tested on HepG2 (assay: cytotoxicity call (relative viability < 0.9)). Conditions: 10 µM.

| Compound | cytotoxicity call |
| --- | --- |
| COc1ccc(NC(=O)N(C)C[C@H]2Oc3c(NC(=O)c4cnccn4)cccc3C(=O)N([C@H](C)CO)C[C@H]2C)cc1 | inactive |
| C[C@@H]1CN([C@H](C)CO)C(=O)c2cc(NC(=O)Nc3ccc(F)cc3)ccc2O[C@H]1CN(C)C(=O)Nc1ccc(C(F)(F)F)cc1 | inactive |
| C[C@@H]1CN([C@@H](C)CO)C(=O)c2cc(NS(=O)(=O)c3cccs3)ccc2O[C@@H](C)CCCCO[C@H]1CN(C)C(=O)Nc1ccc(F)cc1 | inactive |
| CO[C@H]1O[C@H](COS(=O)(=O)O)[C@@H](O[C@@H]2O[C@@H](C(=O)O)[C@@H](OC)[C@H](O)[C@H]2OS(=O)(=O)O)[C@H](O)[C@H]1NS(=O)(=O)O | inactive |
| COCC(=O)N(C)C[C@@H]1Oc2cc(-c3ccc(C#N)cc3)ccc2S(=O)(=O)N([C@@H](C)CO)C[C@H]1C | inactive |
| COc1ccc(CN(C)C[C@H]2OCCCC[C@@H](C)Oc3ccc(NC(=O)c4ccccc4)cc3C(=O)N([C@@H](C)CO)C[C@H]2C)cc1 | inactive |
| NC1(C(=O)Nc2ccc3nc(-c4ccc(F)cc4)oc3c2)CC1 | inactive |
| O=C(CN1CCOCC1)N[C@H]1CC[C@@H](CCNS(=O)(=O)c2ccccc2F)O[C@@H]1CO | inactive |
| C[C@H]1CN([C@@H](C)CO)C(=O)c2cc(NS(C)(=O)=O)ccc2O[C@H]1CN(C)C(=O)Nc1ccc(C(F)(F)F)cc1 | active |
| O=C(CN1CCOCC1)NCC[C@H]1CC[C@H](NC(=O)c2ccc3c(c2)OCO3)[C@H](CO)O1 | inactive |
| C[C@@H]1CCCCO[C@@H](CN(C)Cc2ccc(C(=O)O)cc2)[C@H](C)CN([C@H](C)CO)C(=O)c2cc(NC(=O)Cc3ccccc3)ccc2O1 | inactive |
| CC(C)C[C@@H](NC(=O)CCN)C(=O)O | active |
| CCCCCCCCCCCCCCCc1cccc(OCC)c1C(=O)Nc1ccc(Cl)c(C(F)(F)F)c1 | inactive |
| Cc1ccc(S(=O)(=O)N(C)C[C@H]2OCCCC[C@@H](C)Oc3ccc(NC(=O)Nc4ccc(F)cc4)cc3C(=O)N([C@@H](C)CO)C[C@@H]2C)cc1 | inactive |
| CO[C@H]1CN(C)C(=O)c2cc(NC(=O)CC(F)(F)F)ccc2OC[C@@H](C)N(S(=O)(=O)c2cn(C)cn2)C[C@H]1C | inactive |
| C[C@@H]1CN([C@H](C)CO)C(=O)c2cc(NC(=O)Cc3ccccc3)ccc2O[C@@H](C)CCCCO[C@H]1CN(C)S(=O)(=O)c1ccc(Cl)cc1 | inactive |
| CCC(=O)N1CCC[C@@H]1C(=O)O | inactive |
| C[C@H](CO)N1C[C@H](C)[C@@H](CN(C)Cc2ccc(C(F)(F)F)cc2)OCCCC[C@H](C)Oc2ccc(NC(=O)Nc3ccccc3)cc2C1=O | active |
| Cc1ccc(S(=O)(=O)N2C[C@@H](O)COC[C@H]3O[C@H](CC(=O)NCCCN(C)C)CC[C@@H]32)cc1 | inactive |
| CCC(C)(C)C(=O)C(=O)N1CCCC[C@H]1C(=O)O[C@@H](CCc1ccc(OC)c(OC)c1)c1cccc(OCC(=O)NCCc2ccc(O)cc2)c1 | inactive |
| C[C@H](CO)N1C[C@H](C)[C@H](CN(C)S(=O)(=O)c2cccs2)OCCCC[C@H](C)Oc2ccc(NS(=O)(=O)c3ccc(Cl)cc3)cc2C1=O | inactive |
| C[C@@H]1O[C@@H](O[C@@H]2CC[C@@]3(C)[C@@H](CC[C@]4(C)[C@@H]3CC=C3[C@@H]5CC(C)(C)CC[C@]5(C(=O)O[C@@H]5O[C@H](CO[C@@H]6O[C@H](CO)[C@@H](O)[C@H](O)[C@H]6O)[C@@H](O)[C@H](O)[C@H]5O)CC[C@]34C)[C@]2(C)CO)[C@H](O)[C@H](O[C@@H]2OC[C@@H](O)[C@H](O)[C@H]2O)[C@H]1O | inactive |

| Compound | cytotoxicity call |
| --- | --- |
| Cc1noc(C)c1S(=O)(=O)N(C)C[C@H]1Oc2ccc(NC(=O)C3CCCCC3)cc2CC(=O)N([C@H](C)CO)C[C@H]1C | inactive |
| C[C@H](CO)N1C[C@H](C)[C@H](CN(C)Cc2ccc(Oc3ccccc3)cc2)Oc2c(NC(=O)CCCCCC(=O)Nc3ccccc3N)cccc2C1=O | inactive |
| Cc1ccc(S(=O)(=O)N(C)C[C@@H]2OCCCC[C@@H](C)Oc3ccc(NC(=O)Nc4ccc(F)cc4)cc3C(=O)N([C@H](C)CO)C[C@@H]2C)cc1 | inactive |
| COc1ccc(S(=O)(=O)Nc2cccc3c2O[C@H](CN(C)S(=O)(=O)c2ccccc2)[C@@H](C)CN([C@@H](C)CO)C3=O)cc1 | inactive |
| C[C@@H]1CN([C@@H](C)CO)C(=O)c2cc(C#Cc3ccncc3)cnc2O[C@H]1CN(C)S(=O)(=O)c1ccccc1F | active |
| CC(=O)N(C)C[C@H]1Oc2ncc(C#C[C@H](C)O)cc2C(=O)N([C@@H](C)CO)C[C@H]1C | inactive |
| S=c1cc(-c2ccccc2)oc(-c2ccccc2)c1 | active |
| CO[C@H]1CN(C)C(=O)c2ccc(NC(=O)C3CC3)cc2OC[C@@H](C)N(C(=O)CN2CCOCC2)C[C@H]1C | inactive |
| C[C@@H]1CN([C@@H](C)CO)C(=O)c2cccc(NS(=O)(=O)c3cn(C)cn3)c2O[C@@H]1CN(C)Cc1ccncc1 | inactive |
| NCCc1[nH]cnc1-c1cccs1 | inactive |
| CN1C(=O)c2cc(NC(=O)Cc3cccs3)ccc2OC[C@@H]2O[C@@H](CC(=O)NCCc3ccncc3)CC[C@@H]21 | inactive |
| C[C@H](CO)N1C[C@H](C)[C@@H](CN(C)C(=O)c2ccccn2)Oc2cc(C#Cc3ccccc3)ccc2S1(=O)=O | inactive |
| Cc1sc(N)nc1-c1ccccc1 | inactive |
| O/N=C/c1ccc2ccccc2c1 | inactive |
| C[C@@H]1CN([C@@H](C)CO)S(=O)(=O)c2ccc(C#Cc3ccc(F)cc3)cc2O[C@H]1CN(C)S(C)(=O)=O | inactive |
| C[C@H](CO)N1C[C@H](C)[C@H](CN(C)C(=O)Nc2ccc(C(F)(F)F)cc2)Oc2ccc(NC(=O)Nc3ccc4c(c3)OCO4)cc2C1=O | inactive |
| C[C@@H]1CN([C@@H](C)CO)C(=O)c2cc(NC(=O)Nc3ccccc3)ccc2O[C@@H]1CN(C)C(=O)Nc1cccc2ccccc12 | inactive |
| C[C@H]1O[C@@H](O[C@H]2[C@@H](O)C[C@H](O[C@H]3[C@@H](O)C[C@H](O[C@H]4CC[C@@]5(C)[C@H](CC[C@@H]6[C@@H]5CC[C@]5(C)[C@@H](C7=CC(=O)OC7)CC[C@]65O)C4)O[C@@H]3C)O[C@@H]2C)C[C@H](O)[C@@H]1O | active |
| CC1c2cccc(O)c2C(=O)C2=C(O)C3(O)C(=O)C(C(N)=O)=C(O)C(N(C)C)C3C(O)C21.Cl (stereo unspecified) | inactive |
| C[C@@H]1CCCCO[C@@H](CN(C)Cc2ccc(C(F)(F)F)cc2)[C@@H](C)CN([C@H](C)CO)C(=O)c2cc(NC(=O)Cc3ccccc3)ccc2O1 | active |
| COc1ccc(NC(=O)Nc2ccc3c(c2)C(=O)N([C@@H](C)CO)C[C@H](C)[C@@H](CN(C)C(=O)CCC(F)(F)F)OCCCC[C@@H](C)O3)cc1 | inactive |
| COc1ccc(NC(=O)Nc2cccc3c2O[C@H](CN(C)S(C)(=O)=O)[C@@H](C)CN([C@H](C)CO)C3=O)cc1 | inactive |

| Compound | cytotoxicity call |
| --- | --- |
| COc1ccc(NC(=O)N(C)C[C@@H]2OCCCC[C@@H](C)Oc3ccc(NC(=O)C4CCCCC4)cc3C(=O)N([C@H](C)CO)C[C@H]2C)cc1 | inactive |
| COc1ccc(CCN(C)CCCOc2ccc(S(=O)(=O)c3[nH]c4ccccc4c3C(C)C)cc2)cc1OC | active |
| C[C@H]1CCCCO[C@H](CN(C)C(=O)C2CCCCC2)[C@@H](C)CN([C@@H](C)CO)C(=O)c2cc(NC(=O)Nc3ccc4c(c3)OCO4)ccc2O1 | inactive |
| C[C@@H]1CN([C@@H](C)CO)C(=O)CCCn2cc(nn2)CO[C@H]1CN(C)S(=O)(=O)c1ccc2c(c1)OCCCO2 | inactive |
| C[C@@H]1CCCCO[C@H](CN(C)CC2CC2)[C@@H](C)CN([C@H](C)CO)C(=O)c2cc(NC(=O)Cc3ccccc3)ccc2O1 | inactive |
| C[C@H](CO)N1C[C@H](C)[C@H](CN(C)S(=O)(=O)c2ccc(Cl)cc2)OCCCC[C@H](C)Oc2ccc(NC(=O)Cc3ccccc3)cc2C1=O | inactive |
| C[C@H](CO)N1C[C@H](C)[C@H](CN(C)Cc2ccc(F)cc2)Oc2cc(C#CC3CC3)ccc2S1(=O)=O | inactive |
| C[C@@]1(F)[C@H](O)[C@@H](CO)O[C@H]1n1ccc(N)nc1=O | inactive |
| NCC(O)c1ccc(O)c(O)c1.O=C(O)C(O)C(O)C(=O)O (stereo unspecified) | active |
| COc1cc(NC(=O)CCN2CCC(OC(=O)Nc3ccccc3-c3ccccc3)CC2)c(Cl)cc1CNC[C@H](O)c1ccc(O)c2nc(O)ccc12 | active |
| O=C(C[C@H]1CC[C@H]2[C@@H](COC[C@H](O)CN2Cc2cc(F)ccc2F)O1)N[C@@H]1CCN(Cc2ccccc2)C1 | inactive |
| COc1ccc(S(=O)(=O)N(C)C[C@H]2OCCCC[C@H](C)Oc3ccc(NC(=O)Nc4ccccc4)cc3C(=O)N([C@H](C)CO)C[C@@H]2C)cc1 | inactive |
| O=C(CCCCC(=O)N/N=C/[C@H](O)[C@@H](O)[C@H](O)[C@H](O)CO[C@H]1O[C@H](CO)[C@H](O)[C@H](O)[C@H]1O)NO | inactive |
| C[C@H]1CCCCO[C@@H](CN(C)S(=O)(=O)c2ccc(F)cc2)[C@@H](C)CN([C@@H](C)CO)C(=O)c2cc(NC(=O)NC3CCCCC3)ccc2O1 | inactive |
| C[C@H]1CN([C@@H](C)CO)C(=O)c2cc(NC(=O)Cc3ccccc3)ccc2O[C@H]1CN(C)S(=O)(=O)c1cn(C)cn1 | inactive |
| CC(=O)OCCc1nc(C(=O)NCc2ccc3c(c2)OCO3)cc2c1[C@@H](CCO)N([S@](=O)C(C)(C)C)C2 | inactive |
| C[C@H](CO)N1C[C@H](C)[C@@H](CN(C)Cc2ccc(C(=O)O)cc2)Oc2ccc(NC(=O)c3ccncc3)cc2C1=O | inactive |
| C[C@H]1CN([C@@H](C)CO)C(=O)Cc2cc(NC(=O)Nc3cccc4ccccc34)ccc2O[C@H]1CN(C)Cc1ccc(C(F)(F)F)cc1 | active |
| COc1cccc(S(=O)(=O)Nc2ccc3c(c2)C(=O)N(C)C[C@@H](OC)[C@@H](C)CN(C(=O)Cc2cccnc2)[C@@H](C)CO3)c1 | inactive |
| COc1ccc([Si](C)(C)[C@@H]2[C@@H](CC(=O)N3Cc4ccccc4C[C@H]3CO)O[C@]3(C(=O)N(Cc4ccc(N5C(=O)c6cccc7cccc5c67)cc4)c4ccccc43)[C@H]2C)cc1 | inactive |
| C[C@@H]1CN([C@H](C)CO)C(=O)c2cc(NC(=O)NC3CCCCC3)ccc2O[C@@H](C)CCCCO[C@H]1CN(C)S(=O)(=O)c1ccc(Cl)cc1 | active |
| C[C@H](C(=O)O)N1CCCC1=O | inactive |
